{"source": "the supplement of paper PMC11001985", "note": "Unmarked numbers belong to inactive results."}
{"compound": "C#CCNC(=O)CCSSCCC(=O)NCCc1ccc(C=O)c(C=O)c1", "experiment": "lysine labeling ratio R10:1 (500 µM / 50 µM probe), SILAC-ABPP in living cells; higher = lower intrinsic lysine reactivity toward the probe, active = 2 or less", "conditions": "HeLa; probe concentrations 500 vs 50 µM", "outline": "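With forward and reverse label swaps, light and heavy SILAC HeLa cells, alive and in PBS at room temperature, were exposed to either 500 µM or 50 µM of an alkyne-tagged lysine probe bearing a disulfide link. After mixing, lysates were clicked to biotin-azide, cut with trypsin, pulled down on neutravidin, freed with DTT, alkylated and analysed on a TIMS-TOF Pro by LC-MS/MS. The per-lysine value R is the median over forward and reverse replicates of the filtered median high-probe/low-probe MS1 peptide ratio. It is capped at 20.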"}
{"target": "ACTN1 (lysine site: K492) (UniProt P12814)", "lysine labeling ratio R10:1": "0.906 (active)"}
{"target": "C3 (lysine site: K1535) (UniProt P01024)", "lysine labeling ratio R10:1": 5.81}
{"target": "FRAS1 (lysine site: K1164) (UniProt Q86XX4)", "sequence (Q86XX4 whole entry)": "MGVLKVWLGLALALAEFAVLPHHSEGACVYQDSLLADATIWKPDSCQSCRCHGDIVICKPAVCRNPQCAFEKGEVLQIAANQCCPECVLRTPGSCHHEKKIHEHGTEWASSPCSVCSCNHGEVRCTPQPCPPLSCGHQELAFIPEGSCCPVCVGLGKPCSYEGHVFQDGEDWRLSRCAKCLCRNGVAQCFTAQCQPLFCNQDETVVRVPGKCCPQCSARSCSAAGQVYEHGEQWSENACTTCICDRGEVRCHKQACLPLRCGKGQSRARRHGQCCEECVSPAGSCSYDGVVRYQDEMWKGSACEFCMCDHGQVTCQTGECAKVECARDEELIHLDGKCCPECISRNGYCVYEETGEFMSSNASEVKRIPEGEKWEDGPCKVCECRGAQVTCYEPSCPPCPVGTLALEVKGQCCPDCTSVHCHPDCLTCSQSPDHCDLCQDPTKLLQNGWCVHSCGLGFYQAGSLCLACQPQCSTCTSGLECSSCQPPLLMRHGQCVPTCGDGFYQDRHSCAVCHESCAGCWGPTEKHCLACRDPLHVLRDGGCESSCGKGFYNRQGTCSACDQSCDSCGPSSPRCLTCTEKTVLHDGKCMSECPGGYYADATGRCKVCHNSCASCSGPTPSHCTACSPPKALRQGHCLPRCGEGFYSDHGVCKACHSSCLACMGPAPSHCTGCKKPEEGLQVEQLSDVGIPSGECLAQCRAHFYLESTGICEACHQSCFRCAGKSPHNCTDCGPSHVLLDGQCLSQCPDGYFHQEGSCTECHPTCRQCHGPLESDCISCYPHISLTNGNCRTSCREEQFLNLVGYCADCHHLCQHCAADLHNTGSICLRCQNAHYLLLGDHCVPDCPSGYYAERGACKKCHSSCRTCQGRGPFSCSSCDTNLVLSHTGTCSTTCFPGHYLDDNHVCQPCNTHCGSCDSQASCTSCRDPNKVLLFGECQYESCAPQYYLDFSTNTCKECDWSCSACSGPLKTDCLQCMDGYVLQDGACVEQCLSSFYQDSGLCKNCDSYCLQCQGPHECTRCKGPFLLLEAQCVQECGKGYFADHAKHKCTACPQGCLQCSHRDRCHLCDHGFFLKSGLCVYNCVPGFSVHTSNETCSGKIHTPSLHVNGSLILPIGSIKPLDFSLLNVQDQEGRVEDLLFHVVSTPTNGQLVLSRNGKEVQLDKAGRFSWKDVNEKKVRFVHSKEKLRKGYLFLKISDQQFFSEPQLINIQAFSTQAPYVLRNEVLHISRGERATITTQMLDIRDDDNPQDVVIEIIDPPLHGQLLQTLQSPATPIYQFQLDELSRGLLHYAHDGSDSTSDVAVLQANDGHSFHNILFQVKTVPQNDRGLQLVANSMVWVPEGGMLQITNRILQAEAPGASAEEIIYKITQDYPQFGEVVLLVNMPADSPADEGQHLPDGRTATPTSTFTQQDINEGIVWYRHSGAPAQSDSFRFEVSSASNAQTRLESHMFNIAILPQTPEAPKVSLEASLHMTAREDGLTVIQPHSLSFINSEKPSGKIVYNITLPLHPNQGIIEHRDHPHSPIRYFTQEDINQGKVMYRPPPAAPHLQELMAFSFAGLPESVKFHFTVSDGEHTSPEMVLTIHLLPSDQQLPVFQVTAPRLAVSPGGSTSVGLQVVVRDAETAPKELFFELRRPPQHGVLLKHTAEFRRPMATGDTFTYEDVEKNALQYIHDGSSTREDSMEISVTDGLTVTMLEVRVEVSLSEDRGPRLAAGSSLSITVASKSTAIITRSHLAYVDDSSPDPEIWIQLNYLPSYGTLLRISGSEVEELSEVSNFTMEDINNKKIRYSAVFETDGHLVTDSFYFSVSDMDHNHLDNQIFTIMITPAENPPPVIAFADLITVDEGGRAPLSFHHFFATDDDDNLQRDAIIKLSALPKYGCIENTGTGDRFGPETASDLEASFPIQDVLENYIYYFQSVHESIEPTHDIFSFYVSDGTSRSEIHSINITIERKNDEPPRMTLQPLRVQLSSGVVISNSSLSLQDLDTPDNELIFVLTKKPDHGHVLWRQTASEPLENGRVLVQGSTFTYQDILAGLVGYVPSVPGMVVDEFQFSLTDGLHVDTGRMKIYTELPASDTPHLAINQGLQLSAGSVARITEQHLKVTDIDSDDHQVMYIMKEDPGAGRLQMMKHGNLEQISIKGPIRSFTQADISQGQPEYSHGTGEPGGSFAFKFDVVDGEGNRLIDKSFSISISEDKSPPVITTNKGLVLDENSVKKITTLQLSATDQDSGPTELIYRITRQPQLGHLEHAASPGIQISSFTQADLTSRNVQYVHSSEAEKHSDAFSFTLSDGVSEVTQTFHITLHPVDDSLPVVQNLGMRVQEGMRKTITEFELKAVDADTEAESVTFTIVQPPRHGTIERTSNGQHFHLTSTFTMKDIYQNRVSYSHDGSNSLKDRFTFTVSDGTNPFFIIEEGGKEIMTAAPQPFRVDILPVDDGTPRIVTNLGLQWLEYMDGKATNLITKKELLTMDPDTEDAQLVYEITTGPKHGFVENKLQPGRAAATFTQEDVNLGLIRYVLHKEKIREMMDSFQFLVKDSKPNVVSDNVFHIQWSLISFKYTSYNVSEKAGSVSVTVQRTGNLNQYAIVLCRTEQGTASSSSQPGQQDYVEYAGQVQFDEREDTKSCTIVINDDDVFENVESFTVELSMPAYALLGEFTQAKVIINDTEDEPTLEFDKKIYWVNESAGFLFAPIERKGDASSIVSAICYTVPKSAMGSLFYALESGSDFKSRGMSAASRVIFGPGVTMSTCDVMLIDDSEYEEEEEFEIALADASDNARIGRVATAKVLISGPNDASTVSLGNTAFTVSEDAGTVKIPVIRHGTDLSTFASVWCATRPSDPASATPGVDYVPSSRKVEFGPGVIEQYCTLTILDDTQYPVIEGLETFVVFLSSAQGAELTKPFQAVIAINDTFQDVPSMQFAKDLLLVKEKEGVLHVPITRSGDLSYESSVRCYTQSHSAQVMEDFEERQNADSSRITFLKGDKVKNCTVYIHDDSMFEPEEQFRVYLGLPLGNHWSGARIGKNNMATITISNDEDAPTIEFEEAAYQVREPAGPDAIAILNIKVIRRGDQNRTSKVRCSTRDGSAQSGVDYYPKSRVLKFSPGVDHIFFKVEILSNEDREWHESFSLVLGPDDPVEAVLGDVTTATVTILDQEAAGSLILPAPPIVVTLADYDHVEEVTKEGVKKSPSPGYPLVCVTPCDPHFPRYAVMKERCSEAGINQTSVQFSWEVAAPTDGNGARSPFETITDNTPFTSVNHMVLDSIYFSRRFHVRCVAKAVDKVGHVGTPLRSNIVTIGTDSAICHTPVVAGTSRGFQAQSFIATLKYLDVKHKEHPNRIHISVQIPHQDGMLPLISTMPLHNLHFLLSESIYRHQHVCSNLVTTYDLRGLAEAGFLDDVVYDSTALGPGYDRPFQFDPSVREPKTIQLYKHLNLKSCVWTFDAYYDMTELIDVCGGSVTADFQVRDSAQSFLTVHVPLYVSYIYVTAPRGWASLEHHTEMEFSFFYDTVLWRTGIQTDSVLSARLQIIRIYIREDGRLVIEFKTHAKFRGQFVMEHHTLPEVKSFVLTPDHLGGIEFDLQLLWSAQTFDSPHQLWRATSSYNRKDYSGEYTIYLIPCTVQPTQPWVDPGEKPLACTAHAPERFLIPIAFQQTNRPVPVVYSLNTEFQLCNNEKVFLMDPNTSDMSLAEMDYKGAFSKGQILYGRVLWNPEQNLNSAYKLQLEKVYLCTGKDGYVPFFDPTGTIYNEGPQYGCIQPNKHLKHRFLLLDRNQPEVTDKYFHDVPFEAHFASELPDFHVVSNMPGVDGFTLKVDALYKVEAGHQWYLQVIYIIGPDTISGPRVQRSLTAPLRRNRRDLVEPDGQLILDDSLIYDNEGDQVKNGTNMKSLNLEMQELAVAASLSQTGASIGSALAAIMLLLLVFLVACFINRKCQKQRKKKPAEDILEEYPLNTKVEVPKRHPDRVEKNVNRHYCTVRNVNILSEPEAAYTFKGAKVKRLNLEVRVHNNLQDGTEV", "lysine labeling ratio R10:1": "1.34 (active)"}
{"target": "SUB1 (lysine site: K39) (UniProt P53999)", "lysine labeling ratio R10:1": "1.42 (active)"}
{"target": "PDIA3 (lysine site: K274) (UniProt P30101)", "lysine labeling ratio R10:1": 3.59}
{"target": "UniProt Q15149 (lysine site: K932)", "lysine labeling ratio R10:1": 6.51}
{"target": "CD97 (lysine site: K499) (UniProt P48960)", "lysine labeling ratio R10:1": 3.84}
{"target": "WNT5A (lysine site: K208) (UniProt P41221)", "lysine labeling ratio R10:1": 2.67}
{"target": "CD46 (lysine site: K227) (UniProt P15529)", "lysine labeling ratio R10:1": 6.48}
{"target": "EDIL3 (lysine site: K426) (UniProt O43854)", "lysine labeling ratio R10:1": 2.91}
{"target": "NUMA1 (lysine site: K1625) (UniProt Q14980)", "lysine labeling ratio R10:1": 3.65}
{"target": "UniProt Q9H336 (lysine site: K242)", "lysine labeling ratio R10:1": 2.36}
{"target": "NUCB2 (lysine site: K184) (UniProt P80303)", "lysine labeling ratio R10:1": 2.65}
{"target": "ITGB1 (lysine site: K575) (UniProt P05556)", "sequence (P05556 whole entry)": "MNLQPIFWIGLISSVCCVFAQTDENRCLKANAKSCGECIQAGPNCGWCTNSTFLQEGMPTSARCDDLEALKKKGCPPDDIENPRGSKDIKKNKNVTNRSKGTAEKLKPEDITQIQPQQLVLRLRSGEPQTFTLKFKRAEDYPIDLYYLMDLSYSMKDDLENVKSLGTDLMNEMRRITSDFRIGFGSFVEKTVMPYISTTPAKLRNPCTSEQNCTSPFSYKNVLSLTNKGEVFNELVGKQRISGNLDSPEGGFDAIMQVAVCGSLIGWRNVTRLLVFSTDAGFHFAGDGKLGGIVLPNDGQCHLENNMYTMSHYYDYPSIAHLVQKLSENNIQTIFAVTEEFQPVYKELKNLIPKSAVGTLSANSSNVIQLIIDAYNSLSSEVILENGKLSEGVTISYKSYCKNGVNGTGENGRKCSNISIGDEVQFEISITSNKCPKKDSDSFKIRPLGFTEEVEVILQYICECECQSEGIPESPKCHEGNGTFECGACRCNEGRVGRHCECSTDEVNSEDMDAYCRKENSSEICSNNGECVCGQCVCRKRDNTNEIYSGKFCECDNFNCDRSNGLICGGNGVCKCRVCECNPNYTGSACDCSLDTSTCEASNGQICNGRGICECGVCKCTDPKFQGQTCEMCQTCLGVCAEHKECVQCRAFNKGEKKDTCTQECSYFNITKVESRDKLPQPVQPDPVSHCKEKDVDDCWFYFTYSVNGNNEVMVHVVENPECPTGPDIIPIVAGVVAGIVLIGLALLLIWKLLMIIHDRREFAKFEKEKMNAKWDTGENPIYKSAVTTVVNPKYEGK", "lysine labeling ratio R10:1": 3.24}
{"target": "UniProt P08727 (lysine site: K370)", "lysine labeling ratio R10:1": 3.4}
{"target": "IQGAP1 (lysine site: K856) (UniProt P46940)", "lysine labeling ratio R10:1": "1.47 (active)"}
{"target": "LAMP1 (lysine site: K337) (UniProt P11279)", "lysine labeling ratio R10:1": 6.57}
